# Results: the supplement of paper PMC6089552
# Among all 3,200 compounds or so, about 300 (9.4%) showed activity. The sample as a whole holds a higher share of actives than the screen did. Values without a mark were called inactive.
# Tested on: A673/TR/shEF
# Experiment: cell viability (LOESS-normalised, relative to median of negative controls) (log2 ratio); higher = more viable cells (less compound effect), active = hit call of the paper (over 3 MAD below the median)
# Conditions: treatment time: 72 h
# Procedure, shortened: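 Doxycycline, present or absent from 24 h before compounds, was used to induce EWS-FLI1 shRNA knockdown in A673/TR/shEF Ewing sarcoma cells at 1,500 per well in 384-well plates. Cells then received library compounds at two or more concentrations, or DMSO controls, for three days. Viability was measured by CellTiter-Glo luminescence on an Envision reader, and per-plate LOESS correction, division by the negative-control median and log2 transformation followed.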
# [1] = 0.25 µM, library screen: screen1, EWS-FLI1 expression: high (no doxycycline)
# [2] = 0.25 µM, library screen: screen1, EWS-FLI1 expression: low (doxycycline-induced shRNA knockdown)
# [3] = 2.5 µM, library screen: screen1, EWS-FLI1 expression: high (no doxycycline)
# [4] = 2.5 µM, library screen: screen1, EWS-FLI1 expression: low (doxycycline-induced shRNA knockdown)
# [5] = 0.25 µM, library screen: screen2, EWS-FLI1 expression: high (no doxycycline)
# [6] = 0.25 µM, library screen: screen2, EWS-FLI1 expression: low (doxycycline-induced shRNA knockdown)
# [7] = 2.5 µM, library screen: screen2, EWS-FLI1 expression: high (no doxycycline)
# [8] = 2.5 µM, library screen: screen2, EWS-FLI1 expression: low (doxycycline-induced shRNA knockdown)
structure (smiles),measurement,setting,value
CN=C1CN(O)C(c2ccccc2)=c2cc(Cl)ccc2=N1,cell viability (log2),[1],0.0853
same,cell viability (log2),[2],0.0654
same,cell viability (log2),[3],0.0997
same,cell viability (log2),[4],0.0898
CCN1C[C@]2(C)CC[C@H](OC)[C@@]34C1[C@]1(OCO[C@@]15C[C@H](OC)[C@H]1C[C@]3(O)[C@@H]5[C@H]1OC)[C@@H](OC(C)=O)[C@H]24,cell viability (log2),[1],0.0895
same,cell viability (log2),[2],0.0208
same,cell viability (log2),[3],0.12
same,cell viability (log2),[4],0.0444
C=CCN1CC[C@]23c4c5ccc(O)c4O[C@@H]2/C(=N/N=C2\CC[C@@]4(O)C6Cc7ccc(O)c8c7[C@@]4(CCN6CC=C)[C@@H]2O8)CC[C@@]3(O)C1C5,cell viability (log2),[5],0.27
same,cell viability (log2),[6],0.119
same,cell viability (log2),[7],0.0736
same,cell viability (log2),[8],0.0511
S=C=NCc1ccccc1,cell viability (log2),[1],0.0421
same,cell viability (log2),[2],0.0817
same,cell viability (log2),[3],0.0546
same,cell viability (log2),[4],0.123
CCOP(=S)(OCC)Oc1ccc2c(C)c(Cl)c(=O)oc2c1,cell viability (log2),[1],-0.0154
same,cell viability (log2),[2],-0.0116
same,cell viability (log2),[3],0.000589
same,cell viability (log2),[4],-0.0198
COc1c2c(cc3c1OCO3)CC[N+](C)=C2,cell viability (log2),[1],0.122
same,cell viability (log2),[2],0.157
same,cell viability (log2),[3],0.0941
same,cell viability (log2),[4],0.18
COc1ccc(C(=O)OC2CCC3(C)C4CCC5[C@]6(O)C[C@H](O)[C@@]7(O)C(CN8CC(C)CCC8[C@@]7(C)O)[C@]6(O)C[C@@]53O[C@]24O)cc1OC (some centres not stated),cell viability (log2),[1],0.0564
same,cell viability (log2),[2],0.0531
same,cell viability (log2),[3],0.0896
same,cell viability (log2),[4],0.133
S=C=Nc1cccc(C2(N3CCCCC3)CCCCC2)c1,cell viability (log2),[5],0.168
same,cell viability (log2),[6],0.105
same,cell viability (log2),[7],0.16
same,cell viability (log2),[8],0.118
NCCCP(=O)(O)O,cell viability (log2),[5],0.138
same,cell viability (log2),[6],0.0766
same,cell viability (log2),[7],0.114
same,cell viability (log2),[8],0.116
O=C1C=CC(=O)c2c(O)cccc21,cell viability (log2),"0.025 µM, library screen: screen2, EWS-FLI1 expression: high (no doxycycline)",0.123
same,cell viability (log2),"0.025 µM, library screen: screen2, EWS-FLI1 expression: low (doxycycline-induced shRNA knockdown)",0.0947
same,cell viability (log2),[1],0.185
same,cell viability (log2),[2],0.0663
same,cell viability (log2),[5],0.0843
same,cell viability (log2),[6],0.00401
same,cell viability (log2),[3],0.153
same,cell viability (log2),[4],0.0956
same,cell viability (log2),[7],0.273
same,cell viability (log2),[8],0.125
same,cell viability (log2),"25 µM, library screen: screen2, EWS-FLI1 expression: high (no doxycycline)",-0.0924 (active)
same,cell viability (log2),"25 µM, library screen: screen2, EWS-FLI1 expression: low (doxycycline-induced shRNA knockdown)",-0.0926 (active)
CCCCCCC(C)(C)c1ccc([C@H]2C[C@@H](O)CC[C@H]2CCCO)c(O)c1,cell viability (log2),[5],0.0289
same,cell viability (log2),[6],0.103
same,cell viability (log2),[7],0.129
same,cell viability (log2),[8],0.122
CCc1cccc(C)c1N(C(=O)CCl)C(C)COC (configuration not stated),cell viability (log2),[1],0.0561
same,cell viability (log2),[2],0.0711
same,cell viability (log2),[3],0.0898
same,cell viability (log2),[4],0.0634
CCCC(C)(COC(N)=O)COC(=O)NC(C)C (configuration not stated),cell viability (log2),[1],0.0415
same,cell viability (log2),[2],0.112
same,cell viability (log2),[5],0.196
same,cell viability (log2),[6],0.0672
same,cell viability (log2),[3],0.137
same,cell viability (log2),[4],0.151
same,cell viability (log2),[7],-0.0715 (active)
same,cell viability (log2),[8],0.121
C[N+]1=Cc2cc3c(cc2CC1)OCO3,cell viability (log2),[1],0.0752
same,cell viability (log2),[2],0.0244
same,cell viability (log2),[3],0.15
same,cell viability (log2),[4],0.0111
COc1ccc([C@H]2Oc3c(I)c(OC)cc(OC)c3C[C@@H]2O)cc1OC,cell viability (log2),[1],-0.0318
same,cell viability (log2),[2],0.027
same,cell viability (log2),[3],0.0859
same,cell viability (log2),[4],0.059
N#C/C(=C\c1ccc(O)cc1)C(=O)O,cell viability (log2),[1],0.0465
same,cell viability (log2),[2],0.0904
same,cell viability (log2),[3],0.146
same,cell viability (log2),[4],0.0788
C[C@@H](N)Cc1cnc[nH]1,cell viability (log2),[5],0.0946
same,cell viability (log2),[6],0.0207
same,cell viability (log2),[7],0.146
same,cell viability (log2),[8],0.00233
OC[C@H]1O[C@@H](n2cnc3cc(Cl)c(Cl)cc32)[C@H](O)[C@@H]1O,cell viability (log2),"0.025 µM, library screen: screen1, EWS-FLI1 expression: high (no doxycycline)",0.182
same,cell viability (log2),"0.025 µM, library screen: screen1, EWS-FLI1 expression: low (doxycycline-induced shRNA knockdown)",-0.067
same,cell viability (log2),[1],0.227
same,cell viability (log2),[2],0.0134
same,cell viability (log2),[3],-0.183 (active)
same,cell viability (log2),[4],0.128
same,cell viability (log2),"25 µM, library screen: screen1, EWS-FLI1 expression: high (no doxycycline)",-0.16 (active)
same,cell viability (log2),"25 µM, library screen: screen1, EWS-FLI1 expression: low (doxycycline-induced shRNA knockdown)",0.0669
Cc1cc([C@@H]2CCCN2C)on1,cell viability (log2),[5],0.0967
same,cell viability (log2),[6],0.135
same,cell viability (log2),[7],0.0205
same,cell viability (log2),[8],0.0708
CN1CC[C@]2(CCN3CCc4c(oc5ccccc45)[C@@H]3C2)N(C)C1=O,cell viability (log2),[5],0.195
same,cell viability (log2),[6],0.0926
same,cell viability (log2),[7],0.114
same,cell viability (log2),[8],0.114
CCCCN(CC)c1c([N+](=O)[O-])cc(C(F)(F)F)cc1[N+](=O)[O-],cell viability (log2),[1],0.116
same,cell viability (log2),[2],0.132
same,cell viability (log2),[3],0.0478
same,cell viability (log2),[4],0.194
ClC1=C(Cl)C2(Cl)C3C(Cl)C=CC3C1(Cl)C2(Cl)Cl (configuration not stated),cell viability (log2),[1],0.152
same,cell viability (log2),[2],0.0412
same,cell viability (log2),[3],0.0862
same,cell viability (log2),[4],0.0598
CC(C)N1C(=O)c2ccccc2NS1(=O)=O,cell viability (log2),[1],0.113
same,cell viability (log2),[2],0.086
same,cell viability (log2),[3],0.0391
same,cell viability (log2),[4],0.0775
C/C=C(/C)C(=O)O[C@H]1C(C)=C2[C@H]([C@@H]1OC(=O)CCCCCCC)[C@@](C)(OC(C)=O)C[C@H](OC(=O)CCC)[C@@]1(O)[C@H]2OC(=O)[C@@]1(C)O,cell viability (log2),[5],-3.16 (active)
same,cell viability (log2),[6],-2.76 (active)
same,cell viability (log2),[7],-3.49 (active)
same,cell viability (log2),[8],-2.81 (active)
